# Assay results taken from the supplement of paper PMC8253809.
# How the values were obtained:
# Test in all cases: growth inhibition (% activity, log2 RLU normalised to DMSO / staurosporine); higher = more growth inhibition
# Settings in all cases: 33 µM
# DIPGX29 = test system: DIPGX29 (H3.3 K27M diffuse intrinsic pontine glioma line)
# Procedure, shortened: (§1)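 The growth-inhibition value is the median over replicates. pHGG cell lines and H9-derived neural stem cells on Geltrex-coated 384-well plates received approved drugs by pin tool at a single final concentration of about 33 μM, in triplicate, for 7 days at 37 °C, 5% CO2. CellTiter-Glo luminescence was log2-transformed and normalised per plate to % activity between solvent and positive control wells.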
# DIPGX37 = test system: DIPGX37 (H3.3 K27M diffuse intrinsic pontine glioma line)
# Procedure, shortened: as §1
# DIPGX7 = test system: DIPGX7 (H3.3 K27M diffuse intrinsic pontine glioma line)
# Procedure, shortened: as §1
# DIPGX9 = test system: DIPGX9 (diffuse intrinsic pontine glioma line)
# Procedure, shortened: as §1
# HGGX39 = test system: HGGX39 (paediatric high-grade glioma line)
# Procedure, shortened: as §1
# HGGX6 = test system: HGGX6 (H3.3 G34R paediatric high-grade glioma line)
# Procedure, shortened: as §1
# HNSC = test system: HNSC
# Procedure, shortened: as §1
# SUDIPGIV = test system: SUDIPGIV (diffuse intrinsic pontine glioma line)
# Procedure, shortened: as §1
# SUDIPGVI = test system: SUDIPGVI (diffuse intrinsic pontine glioma line)
# Procedure, shortened: as §1
# SUDIPGXIII = test system: SUDIPGXIII (diffuse intrinsic pontine glioma line)
# Procedure, shortened: as §1
SMILES,growth inhibition (DIPGX29) [%],growth inhibition (DIPGX37) [%],growth inhibition (DIPGX7) [%],growth inhibition (DIPGX9) [%],growth inhibition (HGGX39) [%],growth inhibition (HGGX6) [%],growth inhibition (HNSC) [%],growth inhibition (SUDIPGIV) [%],growth inhibition (SUDIPGVI) [%],growth inhibition (SUDIPGXIII) [%]
COC(=O)/C=C/C(=O)OC,-1.63,0.743,-0.432,-0.334,0.42,-3.26,6.49,-2.1,-1,1.57
C[C@H](CCC(=O)O)[C@H]1CC[C@H]2[C@@H]3CC[C@@H]4C[C@H](O)CC[C@]4(C)[C@H]3CC[C@]12C,-0.532,-0.978,-2.9,-2.11,0.371,-1.49,-2.18,-1.6,-1.83,1.26
CC(/C=C1\SC(=S)N(CC(=O)O)C1=O)=C\c1ccccc1,-1.36,-1.28,-1.21,0.579,-0.83,-0.392,-2.25,-1.67,-1.06,1.76
Cc1cn([C@@H]2C[C@@H](O)[C@H](CO)O2)c(=O)[nH]c1=O,0.778,-0.0219,0.328,-2.07,-0.771,-3.82,1.03,-0.72,-10.2,-2.27
CCN(CC)CCNC(=O)c1c(C)[nH]c(/C=C2\C(=O)Nc3ccc(F)cc32)c1C,25.8,6.19,11.1,7.94,7.9,20.3,71.3,-3.41,3.36,-4.08
CC[C@H](C)C(=O)O[C@H]1CCC=C2C=C[C@H](C)[C@H](CC[C@@H]3C[C@@H](O)CC(=O)O3)[C@H]21,3.29,-2.48,9.34,3.1,21.1,12.9,47.3,15.3,-4.05,28.8
Cc1nnc(NS(=O)(=O)c2ccc(N)cc2)s1,2.52,1.32,1.72,2.78,0.783,-1.19,44.8,2.1,1.77,-1.87
O=c1[nH]c(=O)n([C@H]2C[C@H](O)[C@@H](CO)O2)cc1I,0.0722,-1.6,-3.14,-0.0918,-2.1,-0.2,17.9,-1.37,-0.112,0.635
CC(C)(OCc1nn(Cc2ccccc2)c2ccccc12)C(=O)O,-3.94,-1.16,-1.8,-2.2,-3.82,-4.18,-2.36,-3.25,-2.56,0.0548
CCOC(=O)c1c(CSc2ccccc2)n(C)c2cc(Br)c(O)c(CN(C)C)c12,0.0747,-1.13,3.04,0.402,0.0757,-2.62,53.4,-4.36,-8.38,3.61
O=C1c2cccc3c2[C@H](CCC3)CN1[C@@H]1CN2CCC1CC2,1.6,0.267,-0.559,0.719,1.18,1.03,-3.52,-0.551,0.132,0.79
CCCCC1C(=O)N(c2ccccc2)N(c2ccccc2)C1=O,-0.206,-1.51,-0.44,-1.82,-1.47,-2.46,0.0851,-3.3,-4.73,-0.592
O=C[C@H](O)[C@@H](O)[C@H](O)CO,1.32,0.386,0.91,1.55,1.07,1.49,0.405,-0.641,-1.35,-0.863
Nc1ccc(S(=O)(=O)Nc2ncccn2)cc1,0.254,1.69,0.776,-0.452,0.395,0.228,1.26,-0.517,1.02,-2.51
COc1cc2nccc(Oc3ccc(NC(=O)C4(C(=O)Nc5ccc(F)cc5)CC4)cc3)c2cc1OC,2.36,6.14,9.24,6.67,4.78,17.7,42,0.288,5.98,2
CCOC(=O)C1=C[C@@H](OC(CC)CC)[C@H](NC(C)=O)[C@@H](N)C1,-0.948,0.933,-0.6,-0.724,-0.188,0.263,0.516,1.15,0.0268,-0.397
CO/N=C(\C(=O)N[C@@H]1C(=O)N2C(C(=O)OCOC(=O)C(C)(C)C)=C(/C=C\c3scnc3C)CS[C@H]12)c1csc(N)n1,-0.112,1.84,0.192,-1.35,1.82,-1.1,0.492,0.557,0.818,-0.304
C[C@H]1C[C@@H]2[C@H]([C@@H](O)C[C@@]3(C)[C@H]2CC[C@]3(O)C(=O)CO)[C@@]2(C)C=CC(=O)C=C12,-0.195,0.838,-1.93,2.66,-0.0158,-2.28,-1.14,5.2,-0.182,1.59
Cc1cc2c(cc1S(N)(=O)=O)S(=O)(=O)CCC2,0.849,2.86,-0.717,1.06,0.974,0.857,-0.336,-0.262,2.41,1.65
CC[C@H](C)[C@H](N)C1=N[C@H](C(=O)N[C@@H](CC(C)C)C(=O)N[C@H](CCC(=O)O)C(=O)N[C@H](C(=O)N[C@H]2CCCCNC(=O)[C@H](CC(N)=O)NC(=O)[C@@H](CC(=O)O)NC(=O)[C@H](Cc3cnc[nH]3)NC(=O)[C@@H](Cc3ccccc3)NC(=O)[C@H]([C@@H](C)CC)NC(=O)[C@@H](CCCN)NC2=O)[C@@H](C)CC)CS1,0.716,-3.59,2.09,-0.221,2.77,-1.08,1.3,0.589,-1.54,-1.26
